Screening data (PubChem BioAssay)
In the library only some 2.3% were active in any assay of this set; here they are far more common.
VDR inhibitor = Inhibitors of the vitamin D receptor (VDR): qHTS; Vitamin D3 receptor (Homo sapiens), P11473; VDR-SRC2-3 peptide fluorescence polarization, 2 h; Potency, µM, hits mostly inhibitors; 0.93% of 400,000 active
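Reagent solutions, kept cold and dark, are dispensed first; compounds are then pinned in at 23 nl, plates briefly spun, and incubated 2 h at ambient temperature. Inhibition of VDR–SRC2-3 peptide binding is read by fluorescence polarization.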
GoLoco inh red = qHTS Assay for Inhibitors of RGS12 GoLoco Motif Activity (Red Fluorophore); Guanine nucleotide-binding protein G(i) subunit alpha-1 (Homo sapiens), P63096; Gai1:RGS12 GoLoco peptide FP, rhodamine, 10 min; Potency, µM (series often up to 61.6 µM), hits mostly inhibitors; 0.44% of 230,000 active; active = well fitted inhibition curve with a large enough effect, not every such curve was filed as active; inactive = no such curve, though single readings can be large or run the other way; also: nearly all actives have a fitted effect of over 30% in size
Target sequence (P63096 whole entry, looked up): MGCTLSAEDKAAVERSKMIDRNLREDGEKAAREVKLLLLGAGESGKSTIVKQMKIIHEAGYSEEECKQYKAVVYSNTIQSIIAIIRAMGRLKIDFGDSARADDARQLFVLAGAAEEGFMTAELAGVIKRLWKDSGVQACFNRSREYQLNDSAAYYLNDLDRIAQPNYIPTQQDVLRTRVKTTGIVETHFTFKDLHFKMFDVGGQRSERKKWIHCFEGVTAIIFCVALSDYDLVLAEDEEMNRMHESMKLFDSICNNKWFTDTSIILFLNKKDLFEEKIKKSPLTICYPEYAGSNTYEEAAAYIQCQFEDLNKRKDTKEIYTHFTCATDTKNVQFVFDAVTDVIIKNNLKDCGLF
JMJD2E inh = qHTS Assay for Inhibitors of Human Jumonji Domain Containing 2E (JMJD2E) | 1.6% of 230,000 active | JMJD2E catalytic domain, FDH-coupled NADH fluorescence (FDH is formaldehyde dehydrogenase) | Potency, µM (titrated, usually from 57.1 µM), usual class: inhibitors | AID 2147, 2009; active = well fitted inhibition curve with a large enough effect, not every such curve was filed as active; inconclusive = small, poorly fitted or top-dose-only effect, or another doubt; inactive = no such curve, though single readings can be large or run the other way; also: nearly all actives have a fitted effect of over 50% in size
HTT cytoprotect = qHTS Multiplex Assay to Identify Dual Action Probes in a Cell Model of Huntington: Cytoprotection (ATP); PC12 HTT-Q103 induced, cytoprotection, ATP luminescence, 40 h; Potency, µM (top dose mostly 56.4 µM), actives largely listed as activators; 0.14% of 230,000 active; AID 1471, 2008; also: nearly all actives have a fitted effect of over 45% in size
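Stable PC12 Q103-GFP cells in serum-supplemented, phenol red-free DMEM; induction by tebufenozide at 100 nM final; compound dose series; cell viability quantified luminescently from ATP.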
HTT aggregate = qHTS Multiplex Assay to Identify Dual Action Probes in a Cell Model of Huntington: Aggregate Formation (GFP); PC12 HttQ103-GFP aggregates, Acumen cytometry, 40 h; Potency, µM (titrated, usually from 46.1 µM), most hits filed as inhibitors; 1.1% of 220,000 active; AID 1688, 2009; also: nearly all actives have a fitted effect of over 60% in size
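PC12/HTTQ103-GFP, ecdysone-inducible; teb 100 nM; cpd qHTS titration; GFP aggregates read on laser cytometer, Ex 488/Em 500-530 nm.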
FBPA coupling cs = qHTS Assay for Inhibitors of Fructose-1,6-bisphosphate Aldolase from Giardia Lamblia: Coupling assay counterscreen | activity change, negative = inhibition, % at 58.2 µM, hits read low | coupling enzyme system counterscreen, AmpLite Red fluorescence | 0.67% of 290,000 active; in the data active = activity change below about -30%
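Activity here indicates interference with the coupling reaction, not aldolase inhibition. Compounds at 57.5 uM final met coupling enzymes for 10 min at RT; substrate and AmpLite Red detection followed, with a 525/598 nm fluorescence read after 20 min.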
A number is an active result; i = inactive; ? = inconclusive; nt = not tested or not shown; ! = not active in a repeat; [ ] = remark or other dose. Unless noted, calls follow the shape of the dose curve; as a rule, active = well fitted curve in the direction sought with a large enough effect; inconclusive = small, poorly fitted or top-dose-only effect, or another doubt; inactive = no such curve, though single readings can be large; an effect the other way counts as inactive or inconclusive.

SMILES	VDR inhibitor	GoLoco inh red	JMJD2E inh	HTT cytoprotect	HTT aggregate	FBPA coupling cs
CCOC(=O)Cc1csc(NC(=O)NC2(C(F)(F)F)Oc3cc(Cl)c(Cl)cc3O2)n1	i	i	28.2µM	i	i[9.22 µM]	i
N#Cc1ncc(Cc2ccccc2)nc1C#N	79µM	nt	nt	nt	nt	i
COc1cc2ncnc(Nc3cccc(Cl)c3)c2cc1OC	i	2µM!	?	?	nt	i
COc1cccc(Oc2nnnn2-c2ccccc2)c1	i	nt	i	i	i	i
O=C(Nc1ccc(N2CCOCC2)nc1N1CCOCC1)c1cccc(C(F)(F)F)c1	i	i	?	i[10 µM]	i[9.22 µM]	i
COc1ccc(CNC(=O)c2c(C)oc3c2C(=O)c2ccccc2C3=O)cc1	i	i	i	nt	?	-44.6
COc1ccc(NC(=O)CC2C(=O)N(c3cccc(OC)c3)C(=O)N2Cc2cccnc2)cc1 (centres undefined)	i	nt	nt	nt	nt	nt
COc1ccc(-c2cc3nc(N)cc(=O)n3[nH]2)cc1	i	nt	nt	nt	nt	nt
CCOC(=O)CC1=C(C(=O)OCC)C(c2cccs2)C(C#N)=C(N)O1 (centres undefined)	i	i	?	i	i	i
CC1=NN(c2ccc(Cl)c(C(=O)O)c2)C(=O)C1	i	i	?	i[10 µM]	i	i
COc1cccc(/C=N/NC(=O)Cn2nc(C)c([N+](=O)[O-])c2C)c1O	i	nt	11µM	i[10 µM]	2.8µM	i
Cc1ccc(C)c(S(=O)(=O)N2CCN(Cc3cc4c(cc3O)OCO4)CC2)c1	i	nt	nt	nt	nt	nt
COc1ccc([N+](=O)[O-])cc1NC(=O)c1cn(-c2ccc(Cl)cc2)c(=O)c2ccccc12	i	i	i	i[10 µM]	i	i
CCOC(=O)COc1ccc2c(C#N)c3ccccn3c2c1	i	i	i	i	i[9.22 µM]	-60
c1csc(C2=Nn3c(nnc3-c3ccncc3)SC2)c1	i	i	i	25µM	nt	nt
O=C(CCS(=O)(=O)c1ccc(Br)s1)Nc1cc(C(F)(F)F)cc(C(F)(F)F)c1	i	nt	nt	nt	nt	nt
CCSc1nnc(NC(=O)CSc2nc3c(c(=O)n2C)SC(C)C3)s1 (centres undefined)	i	i	i	i[1.9 µM]	i	i
COc1ccc(Oc2ncc3nc(-c4cn(C)c5ccccc45)c(=O)n(CCC#N)c3n2)cc1	i	i	nt	i	nt	i
CCOC(=O)c1ccc(N2CCN(c3ccccc3OC)CC2)c(NC(=O)Nc2ccc(CC)cc2)c1	i	nt	nt	nt	nt	nt
O=C1CCCC(O)=C1N=Nc1c(Cl)cc(C(F)(F)F)cc1Cl	i	i	25.1µM	i[10 µM]	i[9.22 µM]	i
COC(=O)C1=C(C(=O)OC)C(c2cc(Cl)ccc2O)c2sc(=O)[nH]c2S1 (centres undefined)	?	i	i	i	i	nt
CCCc1cc(CN2CCOCC2)c(O)c(CN2CCOCC2)c1O	22µM	nt	nt	nt	nt	nt
O=C(Nc1ccc(F)cc1)Nc1nnc(Cc2ccccc2F)s1	71µM	nt	nt	nt	nt	i
Cc1ccc(S(=O)(=O)CCC(=O)N(C)C2CCCCC2)cc1	i	nt	nt	nt	nt	i
Cc1c(Cl)cccc1NC(=S)N(CCN(C)C)C(C)c1ccco1 (centres undefined)	i	i	i	i[10 µM]	i[9.22 µM]	i
CCOc1ccccc1C=Nc1ccccc1C(=O)Nc1ccccc1	25µM	i	?	i[10 µM]	i	i
CCOc1ccc(Cl)cc1/C=N/NC(=O)CNC(=O)c1ccccc1	i	i	?	i[10 µM]	i	-38
